Source: the supplement of paper PMC6763611

Tested on: Plasmodium falciparum NF54
Test: growth inhibition relative to untreated control; higher = more inhibition
Conditions: 72 h
Outline: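 Growth inhibition was measured by SYBR Green fluorescence, normalised to untreated wells and corrected for background from uninfected erythrocytes. The parasites were P. falciparum NF54 ring stages (1% hematocrit, 1% parasitemia) exposed to single 5 μM or 1 μM doses of test compounds for 72 h at 37 °C, in either minimal RPMI or minimal RPMI containing 2.2 μM folate, 7.3 μM pABA, 7.3 μM pHBA, 111 μM tyrosine, 90 μM phenylalanine and tryptophan.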

[1] = 1 µM, MM + chorismate end-products (CM screening medium)
[2] = 5 µM, MM + chorismate end-products (CM screening medium)

Compound	growth inhibition [1] [%]	growth inhibition (1 µM, minimal medium (MM)) [%]	growth inhibition [2] [%]	growth inhibition (5 µM, minimal medium (MM)) [%]
Cc1noc(C)c1C(=O)N1CCCC(c2[nH]c3c(C)cccc3c2-c2ccncc2)C1 (stereo unspecified)	97.7	95.3	92.6	92.4
CCNC(=O)C(C)Nc1nc(-c2cccnc2)nc2sc(C)c(C)c12 (stereo unspecified)	5.05	< 0	16.8	31.6
COc1cccc(NC(=O)c2c(NC(=O)c3cccnc3)sc3c2CCC3)c1	47.5	9.66	53.5	8.07
CC(C)(C)[C@H]1CC[C@H](CC2=C(O)C(=O)c3ccccc3C2=O)CC1	97.5	95.2	94.8	93.4
COc1nc2ccc(Br)cc2cc1[C@@H](c1ccccc1)[C@@](O)(CCN(C)C)c1cccc2ccccc12	73.2	77.4	99.4	88.2
N=C(N)c1ccc(-c2cc(-c3ccccc3)on2)cc1	2.89	5.06	86.7	71.2
N=C(N)Nc1ccc(-c2ccc(-c3ccc(NC(=N)N)cc3Cl)o2)c(Cl)c1	96.9	95.5	95.7	95.3
O=C(NCc1nnc2n1CCCCC2)c1ccc(-c2ccc(F)cc2)o1	< 0	< 0	< 0	< 0
OC[C@H]1O[C@@H](n2c3ccc(Cl)cc3c3c(-c4cc5ccccc5o4)ncnc32)C(O)[C@H]1O (stereo partly specified)	1.89	13.6	63.8	30
N#Cc1ccc(-c2ccc(OCC(N)=O)cc2)cc1	< 0	6.45	< 0	< 0
COc1cccc(OC)c1C(=O)Nc1ccc(Cl)c(-c2nc3ccccc3s2)c1	20.8	< 0	22.9	29.8
CCc1nc2ccccc2n1CC(O)COc1cc(C)ccc1Cl (stereo unspecified)	31.1	36.8	98.5	61
Cc1cc(Nc2ccc(C(F)(F)F)cc2)n2ccnc2n1	97.2	94.6	97.3	94.4
O=C(c1ccco1)N(CCCn1ccnc1)c1nc2c(Cl)cccc2s1	13.2	22.3	> 100	92.8
CC(C)(C)OC(=O)N1CCN(c2cc(-c3ccc(Oc4ccccc4)cc3)n[nH]2)CC1	< 0	18	64.8	16.8
COc1ccc(N(CCc2cccc(C)n2)C(C)=O)cc1	16.2	< 0	< 0	< 0
COc1ccc(-c2onc(C(F)(F)F)c2-c2ccc(Cl)cc2)c(O)c1	94	94.8	98.9	97.5
c1ccc(Oc2ccc(-c3cc(N4CCOCC4)[nH]n3)cc2)cc1	> 100	< 0	7.27	< 0
CC(C(=O)Nc1ccc2oc(-c3ccncc3)nc2c1)c1ccccc1 (stereo unspecified)	14.6	< 0	< 0	< 0
CC(=O)Oc1ccccc1C(=O)Nc1ncc([N+](=O)[O-])s1	< 0	4.44	12	< 0
CC(=O)NCC1CN(c2ccc(-c3ccc(CNCc4cn[nH]n4)cc3)c(F)c2)C(=O)O1 (stereo unspecified)	4.9	< 0	34.6	< 0
OCCc1ccc(Nc2nccc(-c3nnc4ccccn34)n2)cc1	82.3	80.1	65.5	52.1
CC(C)(C)c1cc(C(=O)Nc2cccnc2)cc(C(=O)Nc2cccnc2)c1	88.9	94.2	87.5	88.6

Compound	growth inhibition [1] [%]	growth inhibition (1 µM, minimal medium (MM)) [%]	growth inhibition [2] [%]	growth inhibition (5 µM, minimal medium (MM)) [%]
Cc1cccc(-c2nc(Nc3ccncn3)c3sccc3n2)n1	81.1	89.4	> 100	98.7
Cc1ccc(-c2cc(C(=O)Nc3cccnc3)c3cc(Br)ccc3n2)cc1	92.4	95.2	98.3	86.3
O=C(CN1CCOCC1)Nc1ccc2ncnc(Nc3ccc(OCc4cccc(F)c4)c(Cl)c3)c2c1	2.86	9.8	94.7	91.9
CS(=O)(=O)c1ccccc1C(=O)N(Cc1ccccc1)c1ccccc1	35.9	7.57	< 0	< 0
COc1ccc(CN2CCOc3ccc(C(C)(O)CN(C)C)cc3C2)cc1C (stereo unspecified)	78.6	75	66.7	21.7
NS(=O)(=O)c1cccc(-c2ccc3ncc(N4CCOCC4)nc3c2)c1	47	71	> 100	88.7
CCOc1ccc2cc(-c3nn(CC4CCN(C)CC4)c4ncnc(N)c34)ccc2c1	39.8	15.5	51.2	16.8
COc1ccc(C2=NN(C3CCCCCC3)C(=O)[C@@H]3CC=CC[C@H]23)cc1OCCCCOc1ccc(-c2nnn[nH]2)cc1	19	16.4	44.9	48.6
COc1ccc(-c2cncc3ccc(C(=O)NCCCn4ccnc4)nc23)cc1	22.9	72	84.4	92.4
COc1ccc(-c2nn(C(C)C)c3ncnc(N)c23)cc1OC	86.7	81.7	97.3	90.9
NC(CC(=O)c1ccc(Cl)cc1Cl)C(Cl)(Cl)Cl (stereo unspecified)	< 0	11.5	18.3	23
Cc1cnc(N2CCN[C@@H](Cc3ccccc3)C2)nc1Oc1ccc(-n2ccnc2)cc1	93.8	92.3	99.9	98.2
COc1ccc(OC)c(NCc2ccc3nc(N)nc(N)c3c2Cl)c1	99.9	> 100	96.1	94.2
CC(C)(CN)c1nc(-c2ccc(Cl)c(O)c2)c(-c2ccnc(N)n2)[nH]1	78.9	70.8	30.1	6.08
COc1ccc(-c2nc(-c3cccc(NC(=O)Cc4ccc(F)cc4)c3)no2)cc1OC	46.5	42.7	91.6	80.9
Cc1cccc(NC(=O)c2cc(S(=O)(=O)N(C)c3ccc(F)cc3)ccc2Cl)n1	86.6	82.9	87.9	91.5
O=C(NCc1ccoc1)N1CCN(Cc2ccc3c(c2)OCO3)CC1	< 0	6.98	< 0	< 0
CCCCCCCCCCCCCCCCOP(=O)([O-])OCC[N+](C)(C)C	35.9	19	3.26	8.75
c1ccc(-c2[nH]c3ccccc3c2C(c2ccccn2)N2CCCC2)cc1 (stereo unspecified)	3.66	5.9	43.6	< 0
CN1CCC(c2cc(-c3ccncc3)c(-c3ccc(F)cc3)[nH]2)CC1	72.9	72.7	92.6	92.2
Clc1cccc(C(c2ccc(CN3CCNCC3)cc2)n2ccnc2)c1 (stereo unspecified)	93.2	> 100	93.5	91.5
CN1CCN(S(=O)(=O)c2ccc(-c3ccc4c(Nc5ccc6nn[nH]c6c5)ccnc4c3)cc2)CC1	89.7	> 100	92.9	95.1
CNC(=O)C1Cc2ccccc2N1C(=O)Cc1ccc(F)cc1 (stereo unspecified)	10.9	< 0	< 0	< 0

Compound	growth inhibition [1] [%]	growth inhibition (1 µM, minimal medium (MM)) [%]	growth inhibition [2] [%]	growth inhibition (5 µM, minimal medium (MM)) [%]
O=C(NCCc1c[nH]c2ccccc12)c1cc2ccccc2oc1=O	20.7	2.31	< 0	< 0
CC(c1cc(Cl)cc(Cl)c1)N(C)c1ncc2c(N)nc(N)nc2n1 (stereo unspecified)	54.9	91.6	53	77.7
CCN(CC)S(=O)(=O)c1ccc(C(=O)Nc2cc(C)nn2-c2nc(C)c(C)c(=O)[nH]2)cc1	19.9	10.2	78.9	55.2
Cc1cc2nc(NC(=O)C(C)(C)C)nc(Cl)c2n1Cc1ccc(Cl)cc1	35.7	28.8	< 0	< 0
COc1cc(C(F)(F)F)nc2ccc(C)c(N)c12	< 0	30.2	< 0	< 0
Cc1ccc(NC(=O)c2cc(S(=O)(=O)NC(C)(C)C)ccc2C)nc1	70.6	52.9	93	94.5
O=C(Nc1ccc(F)c(-c2nc3cc(-c4ccccc4)cnc3[nH]2)c1)N1CCCC1	17.5	25.6	3.27	< 0
CCCc1ccc(S(=O)(=O)Nc2ccc(CN3CCN(CC4CC4)CC3)cc2)cc1	7.84	4.1	66.4	86.7
CC1CCCCN1C(=O)NCCc1coc(-c2ccc(F)cc2)n1 (stereo unspecified)	< 0	8.79	< 0	< 0
COc1ccc(Nc2ccccc2NC(=O)c2ccc(O)nc2)cc1	12.7	< 0	< 0	< 0
N=C(N)Nc1ccc(-c2ccc(-c3ccc(N=C(N)N)c(Cl)c3)o2)cc1Cl	73.6	> 100	97.4	88.2
COc1ccc2nc(C)cc(OCC(=O)Nc3ccccc3OC)c2c1	11.7	< 0	< 0	27.5
O=C(CCC1CCCCC1)Nc1cccc(-c2nnc(-c3ccco3)o2)c1	14.2	9.19	< 0	< 0
C[C@H]1c2cccc(O)c2C(=O)C2=C(O)[C@]3(O)C(=O)C(C(N)=O)=C(O)[C@@H](N(C)C)[C@@H]3[C@@H](O)[C@@H]21	50.6	50.7	41	< 0
CC(Oc1ccccc1)C(=O)Nc1nc(-c2ccccn2)cs1 (stereo unspecified)	< 0	38.4	68.6	38.2
Cc1cc(O)nc(-n2nc(C)cc2C)n1	5.27	< 0	< 0	< 0
C[C@@H]1[C@H](O)[C@@H](C)/C=C/C=C/C=C/C=C/C=C/C=C/C=C/[C@H](O[C@@H]2O[C@H](C)[C@@H](O)[C@H](N)[C@@H]2O)C[C@@H]2O[C@](O)(C[C@@H](O)C[C@@H](O)[C@H](O)CC[C@@H](O)C[C@@H](O)CC(=O)O[C@H]1C)C[C@H](O)[C@H]2C(=O)O	86.2	89.8	> 100	97.9
Cc1cc(C)cc(COc2ccc3c(C)c(CCC(=O)O)c(=O)oc3c2C)c1	22.5	15.7	< 0	< 0
O=C(Nc1nnc(S)s1)c1cc(Br)ccc1Cl	31.8	9.59	< 0	< 0
CC(C)(C)n1nc(-c2ccccc2)c2c(N)ncnc21	20.8	20.3	38.5	< 0
CNCCC(Oc1ccc(C(F)(F)F)cc1)c1ccccc1 (stereo unspecified)	10.2	< 0	< 0	2.19
CCC(C)NC(=O)c1ccc(NC(=O)C2(c3ccccc3)CCCC2)cc1 (stereo unspecified)	58	17.8	61.1	65.4
CCCNC(=O)N1CCC2(CC1)CC(=O)c1cc(C)ccc1O2	72.5	76.5	86.4	84.9
